Test results published in PubChem BioAssay.
Several values for one entry are separate records, joined by “and”; a condition that tells them apart may be missing. Equal entries are not always repeated. Activity calls are given as the source filed them. Unless noted, no stated cut-off is given here; in the data, active means parasite load remaining mostly below about 12% (no sharp cut-off); inactive means mostly above about 10%.

What was measured:
[1] = compounds altering viability of human ES cells (AID 493140; call rule not given here;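 further: cells exposed to compounds for four days before counting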); details: human embryonic stem cell survival screen; stronger effect = higher value
[2] = P. berghei load reduction in hepatocytes – cell-based, HepG2, luciferase luminescence, HepG2 viability, primary screen (AID 624349);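 further: 100% = mean of DMSO negative control wells on the same plate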; details: P. berghei liver stage in HepG2, luciferase luminescence, concentration not given here; parasite load remaining: stronger effect = lower value; viability: measured here: HepG2 viability without parasites
[3] = viability loss with induced miR-34 in A549 – imaging, A549 dox-inducible miR-34, nuclei and caspase counts, primary screen (AID 1347080;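 active means compounds whose cell count with miR-34 switched on is under 0.7 times the count with it off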); details: A549 miR-34 inducible, Hoechst nuclei count, 48 h
[4] = MELAS cybrid and Rieske KO viability enhancers – cell-based, MELAS cybrids, Rieske KO mouse fibroblasts, CellTiter-Glo, primary screen (AID 1508586;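 active means mean z-score across replicates of 1.96 or higher in either the MELAS or the Rieske mutant cell line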;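 further: z relative to plate mean and SD of compound and empty wells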); details: low glucose
[5] = stronger effect = lower value, cell number ratio, induced over uninduced
[6] = measured here: relative caspase fold change +Dox/-Dox
[7] = measured here: total cells with miR-34 induction, stronger effect = lower value
[8] = measured here: total cells without miR-34 induction
[9] = MELAS cybrid survival, CellTiter-Glo 48 h, stronger effect = higher value
[10] = Rieske KO mouse fibroblast survival, CellTiter-Glo 72 h

SMILES	survival [1]	parasite load remaining [2]	viability [2]	fold change [3, 5]	fold change [3, 6]	cell count [3, 7]	cell count [3, 8]	z-score [4, 9]	z-score [4, 10]
CC(=O)O[C@]1(C(C)=O)CC[C@H]2[C@@H]3C=C(Cl)C4=CC(=O)C5CC5[C@]4(C)[C@H]3CC[C@@]21C (stereo partly specified)	12.6 (inactive)	65.7% (inactive)	68.5%	0.93 (inactive)	0.98	8920	9590	-0.145 (inactive)	0.56
CN[C@@H]1[C@H](O[C@H]2[C@H](O[C@@H]3[C@@H](O)[C@H](O)[C@@H](N=C(N)N)[C@H](O)[C@H]3N=C(N)N)O[C@@H](C)[C@]2(O)CO)O[C@@H](CO)[C@H](O)[C@H]1O	13.1 (inactive)	58.9% (inactive) and 103% (inactive)	51% and 87.7%	0.925 (inactive)	1.1	9160	9910	-0.905 (inactive)	-0.0139
COc1ccc2c(c1)N(C[C@H](C)CN(C)C)c1ccccc1S2	1.83 (inactive)	76.2% (inactive)	87.8%	0.88 (inactive)	1.53	7810	8880	-1.21 (inactive)	-0.494
c1ccc(CNc2ncnc3nc[nH]c23)cc1	39 (inactive)	31% (inactive) and 123% (inactive)	49.8% and 87.6%	1.05 (inactive)	1.32	8060	7640	2.23 (active)	0.15
